The source made the active and inactive calls. How the source made its calls: active means hit-call score of the fitted dose curve at least 0.9, where 1 is the maximum; inactive means score below 0.9.
Assays:
[1] = Tanguay_ZF_120hpf_CRAN: Oregon State University Tanguay Lab 120 Hour Post-fertilization zebrafish Assay for Craniofacial Malformation (AID 2284397)
Outline: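 Scoring of craniofacial malformation as a binary endpoint was done at 120 hpf by brightfield microscopy and was not done in dead embryos. Exposure was static, starting at 6 hpf, in dechorionated wild-type embryos held singly at 28C with 0.64% DMSO final.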

[2] = Tanguay_ZF_120hpf_AXIS: Oregon State University Tanguay Lab 120 Hour Post-fertilization zebrafish Assay for Axial Malformation (AID 2284398)
Outline: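 Scoring was binary (present or absent) for body-axis defects, judged by brightfield imaging at 120 hpf in surviving larvae. Exposure was static at 28C from 6 hpf in chorion-free 5D wild-type embryos, with 0.64% DMSO vehicle.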

[3] = Tanguay_ZF_120hpf_MORT: Oregon State University Tanguay Lab 120 Hour Post-fertilization zebrafish Assay for Mortality (AID 2284399)
Outline: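 Mortality, recorded present/absent via brightfield imaging at 24 and 120 hpf, in 5D zebrafish embryos exposed statically from 6 hpf after pronase chorion removal. Exposure at 28C, 0.64% DMSO vehicle, DMSO baseline.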

[4] = Tanguay_ZF_120hpf_EDEM: Oregon State University Tanguay Lab 120 Hour Post-fertilization zebrafish Assay for Edema Malformation (AID 2284400)
Outline: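 Edema recorded as a binary endpoint under brightfield at 120 hpf, excluding embryos that died. Exposure was static, sealed, 28C, from 6 hpf in dechorionated wild-type larvae, final DMSO 0.64%, DMSO as baseline.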

[5] = Tanguay_ZF_120hpf_BRN: Oregon State University Tanguay Lab 120 Hour Post-fertilization zebrafish Assay for Brain Region Malformation (AID 2284402)
Outline: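 Binary brightfield scoring of brain malformation at 120 hpf in 5D wild-type larvae, chorion removed with pronase at 4 hpf. Static exposure began at 6 hpf, 28C, sealed plates, DMSO 0.64% (vol/vol) as vehicle baseline.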

[6] = Tanguay_ZF_120hpf_TCHR: Oregon State University Tanguay Lab 120 Hour Post-fertilization zebrafish Assay for Touch Responsive (AID 2284403)
Outline: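 Binary touch-response calls are made at 120 hpf in 5D wild-type zebrafish larvae. These larvae were dechorionated with pronase and exposed singly from 6 hpf in sealed, dark plates at 28 °C with 0.64% DMSO final; dead embryos are excluded.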

[7] = CCTE_Padilla_ZF_Score.Spine: CCTE's 144 Hour Post-fertilization zebrafish Assay Score for Spine Malformation, Padilla Lab (AID 2284407)
Outline: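 Spine malformation scored at 6 dpf by two independent blinded observers under stereomicroscope, after static sealed exposure from 6–8 hpf at 26C in Hanks' solution with rinse on 5 dpf. Positive-direction fit against DMSO control.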

[8] = CCTE_Padilla_ZF_Score.Swim_bladder: CCTE's 144 Hour Post-fertilization zebrafish Assay Score for Swim Bladder Malformation, Padilla Lab (AID 2284408)
Outline: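 Swim bladder inflation scored at 6 dpf by two blinded observers under a stereo microscope. Exposure ran from 6–8 hpf in sealed wells of 10% Hanks' at 26C, with rinsing at 5 dpf; DMSO served as baseline.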

[9] = CCTE_Padilla_ZF_Score.Position: CCTE's 144 Hour Post-fertilization zebrafish Assay Score for Position, Padilla Lab (AID 2284409)
Outline: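 Wild-type zebrafish embryos (with chorions) exposed singly from 6–8 hpf in sealed wells of Hanks' solution at 26C, rinsed at 5 dpf. At 6 dpf, blinded assessors scored abnormal water-column position by brightfield stereomicroscopy, relative to DMSO.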

[10] = CCTE_Padilla_ZF_Score.Living: CCTE's 144 Hour Post-fertilization zebrafish Assay Score for Viability, Padilla Lab (AID 2284410);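 further: larval death at 6 dpf judged by absent heartbeat or coagulation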
Outline: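 Mortality at 6 dpf, judged as absent heartbeat or coagulation by two blinded observers, after sealed static exposure beginning at 6–8 hpf at 26C. Larvae were rinsed free of chemical at 5 dpf, and activity was fitted relative to DMSO.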

[11] = CCTE_Padilla_ZF_Score.General: CCTE's 144 Hour Post-fertilization zebrafish Assay Score for General Malformation, Padilla Lab (AID 2284411)
Outline: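 Malformation, death and hatching were scored at 6 dpf by two blinded observers under a stereo microscope. Embryos were dosed singly from 6-8 hpf in sealed plates of 10% Hanks' at 26C and rinsed on 5 dpf; DMSO baseline.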

[12] = CCTE_Padilla_ZF_Score.Tail: CCTE's 144 Hour Post-fertilization zebrafish Assay Score for Tail Malformation, Padilla Lab (AID 2284414)
Outline: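 Tail malformations were scored at 6 dpf by two blinded assessors under a stereo microscope. Chorionated embryos had been exposed from 6-8 hpf in sealed wells of 10% Hanks' at 26 C, then rinsed free of chemical at 5 dpf.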

[13] = CCTE_Padilla_ZF_Score.Any: CCTE's 144 Hour Post-fertilization zebrafish Assay Score for Any Mortality or Malformation, Padilla Lab (AID 2284416)
Outline: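 Wild-type zebrafish embryos with chorions, one per well in 10% Hanks' from 6–8 hpf, dosed in sealed plates at 26 C, 14:10 h light:dark; rinsed at 5 dpf; blinded scoring at 6 dpf for death or malformation, versus DMSO.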

[14] = CCTE_Padilla_ZF_Score.Edema: CCTE's 144 Hour Post-fertilization zebrafish Assay Score for Edema Malformation, Padilla Lab (AID 2284406)
Outline: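 Edema scored at 6 dpf by two blinded observers under a stereo microscope, in single outbred wild-type larvae exposed from 6-8 hpf in sealed wells (Hanks', 26C, 14:10 h light) and chemical-free after a 5 dpf rinse.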

[15] = Tanguay_ZF_120hpf_ANY: Oregon State University Tanguay Lab 120 Hour Post-fertilization zebrafish Assay for Any Mortality and Malformation (AID 2284404)
Outline: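 Dechorionated Tropical 5D wild-type embryos, one per well from 6 hpf, static exposure in sealed, dark plates at 28C until 120 hpf, 0.64% DMSO final. Brightfield scoring of mortality and malformations as binary presence/absence, pooling 13 morphology endpoints.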

[16] = CCTE_Padilla_ZF_Score.Blood_pooling: CCTE's 144 Hour Post-fertilization zebrafish Assay Score for Blood Pooling, Padilla Lab (AID 2284415)
Outline: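 Blood pooling was scored at 6 dpf under a stereo microscope by two blinded assessors, fitted upward against DMSO. Single embryos were dosed at 6–8 hpf in 10% Hanks', kept sealed at 26C (14:10 h cycle) and rinsed at 5 dpf.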

[17] = CCTE_Padilla_ZF_Score.Craniofacial: CCTE's 144 Hour Post-fertilization zebrafish Assay Score for Craniofacial Malformation, Padilla Lab (AID 2284405)
Outline: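 Craniofacial defects were scored at 6 dpf by two blinded observers using stereomicroscopy. Exposure of wild-type embryos began at 6–8 hpf in sealed wells of 10% Hanks' solution at 26C, with chemical removed by rinsing at 5 dpf.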

Measured: AC50

OCC(F)(F)C(F)(F)C(F)(F)C(F)F
not listed: [14] | [15] | [16] | [17]
inactive: all other assays above

O=P(O)(O)OCCC(F)(F)C(F)(F)C(F)(F)C(F)(F)C(F)(F)C(F)(F)F
active: [3] 18.7 µM
not listed: [2] | [12] | [15] | [16] | [17]
inactive: all other assays above

O=S(=O)(OCC(F)F)C(F)(F)F
not listed: [2] | [12] | [15] | [16] | [17]
inactive: all other assays above

O=C(O)C=C(C(F)(F)F)C(F)(F)F
not listed: [2] | [12] | [14] | [17]
inactive: all other assays above

O=C(O)C(F)(F)C(F)(F)C(F)(F)C(F)(F)C(F)(F)C(F)(F)C(F)(F)C(F)(F)C(F)(F)C(F)(F)C(F)(F)C(F)(F)C(F)(F)F
not listed: [2] | [12] | [14] | [15] | [16]
inactive: all other assays above

CCCCCCCCC(F)(F)C(F)(F)C(F)(F)C(F)(F)C(F)(F)C(F)(F)F
not listed: [12] | [14] | [15] | [16]
inactive: all other assays above

O=C(O)C(F)(F)C(F)(F)C(F)(F)C(F)(F)C(F)(F)C(F)(F)C(F)(F)C(F)(F)Cl
inactive: [3] | [7]
active: [1] 37.2 µM | [4] 37.2 µM | [5] 47.7 µM | [6] 37.2 µM | [17] 35.7 µM | [8] 9.95 µM | [9] 70.4 µM | [10] 35.5 µM | [11] 16.7 µM | [13] 10 µM

C=C(C)C(=O)OCCC(F)(F)C(F)(F)C(F)(F)C(F)(F)C(F)(C(F)(F)F)C(F)(F)F
not listed: [2] | [12] | [14] | [16] | [17]
inactive: all other assays above

FC(F)(F)C(F)(F)C(F)(F)C(F)(F)C(F)(F)C(F)(F)C(F)(F)I
active: [8] 63.8 µM | [11] 11.8 µM | [13] 12.4 µM
not listed: [2] | [14] | [15] | [16] | [17]
inactive: all other assays above

OCC(F)(F)C(F)(F)C(F)(F)F
not listed: [12] | [15] | [16] | [17]
inactive: all other assays above

C=C(C)C(=O)OCC(F)(F)C(F)(F)C(F)(F)C(F)(F)C(F)(F)C(F)(F)C(F)(F)F
not listed: [2] | [12] | [15] | [16] | [17]
inactive: all other assays above

COC(=O)CCC(F)(F)C(F)(F)C(F)(F)C(F)(F)F
inactive: [1] | [3] | [4] | [5] | [6]

Cc1ccc(S(=O)(=O)OCC(F)(F)C(F)(F)C(F)(F)C(F)(F)C(F)(F)C(F)F)cc1
active: [8] 9.81 µM | [11] 8.85 µM | [13] 22.9 µM
not listed: [2] | [12] | [15] | [16] | [17]
inactive: all other assays above

Reference: PubChem BioAssay (EPA / NIEHS)
